Assay results: PubChem BioAssay (NCATS)
Records with an inconclusive call do not appear. Activity calls are given as the source filed them. Calls follow the shape of the dose curve; as a rule, active = well fitted inhibition curve with a large enough effect; inconclusive = small, poorly fitted or top-dose-only effect; inactive = flat fitted curve, though single readings scatter.

What was measured:
Assay in all cases: qHTS profiling for inhibitors of Plasmodium falciparum proliferation (AID 504749); also: nearly all actives have a fitted effect of over 60% in size
Conditions in all cases: P. falciparum in erythrocytes, SYBR Green DNA, 72 h; series mostly up to 28.7 µM
[1] = test system: CP325
How it was run: (§1)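 P. falciparum-infected erythrocytes (0.3% parasitemia, 2.5% hematocrit final) were exposed to compounds for 72 h at 37 C in 5% CO2, then lysed with SYBR Green buffer overnight at room temperature; parasite DNA fluorescence was normalized to artemisinin and DMSO controls.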

[2] = test system: CP329
How it was run: as §1

[3] = test system: CP335
How it was run: as §1

[4] = test system: DFO2036
How it was run: as §1

[5] = test system: DIV14
How it was run: as §1

[6] = test system: DIV17
How it was run: as §1

[7] = test system: DIV30
How it was run: as §1

[8] = test system: Dd2
How it was run: as §1

[9] = test system: ECU
How it was run: as §1

[10] = test system: FAB9
How it was run: as §1

[11] = test system: GB4
How it was run: as §1

[12] = test system: HB3
How it was run: as §1

[13] = test system: ICS
How it was run: as §1

[14] = test system: JCK
How it was run: as §1

[15] = test system: N140
How it was run: as §1

[16] = test system: P93_24
How it was run: as §1

[17] = test system: P94_40
How it was run: as §1

[18] = test system: PAD
How it was run: as §1

[19] = test system: PC15
How it was run: as §1

[20] = test system: PC26
How it was run: as §1

Measured: Potency
Potency is read from the fitted curve at half-maximal effect.

C=CCSCC1Nc2cc(Cl)c(S(N)(=O)=O)cc2S(=O)(=O)N1 (stereo not given)
inactive: all assays above

CCOC(N)=O
inactive: all assays above

Cc1ccsc1C(=CCCN1CCC[C@@H](C(=O)O)C1)c1sccc1C
inactive: all assays above

NS(=O)(=O)c1cc2c(cc1C(F)(F)F)NCNS2(=O)=O
inactive: all assays above

Cc1ccccc1N=Nc1ccc(N=Nc2c(O)ccc3ccccc23)c(C)c1
inactive: all assays above

NS(=O)(=O)c1ccc(NC(=O)CCC(=O)O)cc1
inactive: all assays above

CC(C)=CCC/C(C)=C/CO
inactive: all assays above

CC(C(=O)O)c1ccc2c(c1)Cc1cccnc1O2 (stereo not given)
inactive: all assays above

NNC(=O)CP(=O)(c1ccccc1)c1ccccc1
inactive: all assays above

CCCCC1(COC(=O)CCC(=O)O)C(=O)N(c2ccccc2)N(c2ccccc2)C1=O
inactive: all assays above

Nc1ccncc1N
inactive: all assays above

CCS(=O)(=O)CCn1c([N+](=O)[O-])cnc1C
inactive: all assays above

CC(O)CCCCn1c(=O)c2c(ncn2C)n(C)c1=O (stereo not given)
inactive: all assays above

CCCCCCCCCCCCCCCCN
inactive: all assays above

Cc1cccc(Nc2ccccc2C(=O)O)c1C
inactive: all assays above

Cc1c(C)c2c(c(C)c1OC(=O)c1cccnc1)CC[C@@](C)(CCC[C@H](C)CCC[C@H](C)CCCC(C)C)O2
inactive: all assays above

O=C(Cn1ccnc1[N+](=O)[O-])NCc1ccccc1
inactive: all assays above

Cc1cc(=O)[nH]c(=S)[nH]1
inactive: all assays above

NC(N)=NCCN1CCCCCCC1
inactive: all assays above

CCN(CC)CCc1nc(-c2ccccc2)no1
inactive: all assays above

C[C@@H](N)C(=O)O
inactive: all assays above

CC(C)(C)C(=O)OCOC(=O)[C@@H]1N2C(=O)[C@@H](NC(=O)[C@H](N)c3ccccc3)[C@H]2SC1(C)C
inactive: all assays above

NCC1CCC(C(=O)Oc2ccc(CCC(=O)O)cc2)CC1 (stereo not given)
inactive: all assays above

Nc1ccc(S(=O)(=O)c2ccc(N)cc2)cc1
inactive: all assays above

CCN(CC)CC1CCCCN1CC(=O)N1c2ccccc2C(=O)Nc2cccnc21 (stereo not given)
inactive: all assays above

Cc1c(N(C)C)c(=O)n(-c2ccccc2)n1C
inactive: all assays above

CC1CCc2cc(F)cc3c(=O)c(C(=O)O)cn1c23 (stereo not given)
inactive: all assays above

O=C(O)c1ccccc1C(=O)Nc1ccc(S(=O)(=O)Nc2nccs2)cc1
inactive: all assays above

CCCC(O)C(CC)CO (stereo not given)
inactive: all assays above

CC(C)C[C@@H](N)C(=O)O
inactive: all assays above

c1ccc2[nH]ccc2c1
inactive: all assays above

O=C(O)c1ccc(OCCCOc2ccc(C(=O)O)cc2)cc1
inactive: all assays above

O=C(NCCCN1CCOCC1)c1ccc(Cl)cc1
inactive: all assays above

COC(=O)c1ccc(O)cc1
inactive: all assays above

CCCCCCCC(=O)OCC(O)CO (stereo not given)
inactive: all assays above

CCCCCCCC(=O)OCC(COC(=O)CCCCCCC)OC(=O)CCCCCCC
inactive: all assays above

Cc1ccc(S(=O)(=O)NC(=O)NC2CCCCCCC2)cc1
inactive: all assays above

C[N+](C)(C)CC[N+]1(C)Cc2c(Cl)c(Cl)c(Cl)c(Cl)c2C1
inactive: all assays above

CCN(CC)C(=O)c1cccc(C)c1
inactive: all assays above

C[C@@H]1O[C@@H](OC[C@H]2O[C@@H](Oc3c(-c4ccc(O)c(O)c4)oc4cc(O)cc(O)c4c3=O)[C@H](O)[C@@H](O)[C@@H]2O)[C@H](O)[C@H](O)[C@H]1O
inactive: all assays above

CC(N)CCCC(C)(C)O (stereo not given)
inactive: all assays above

O=C(OOC(=O)c1ccccc1)c1ccccc1
inactive: all assays above

Cc1cccc(C)c1NC(=O)CC12CCCN1CCC2
inactive: all assays above

CCc1cccc(CC)c1NC(=O)CN(CC(=O)O)CC(=O)O
inactive: all assays above

O=S1(=O)OC(c2ccc(O)cc2)(c2ccc(O)cc2)c2ccccc21
inactive: all assays above

CCOc1ccc(C(=O)OCCN(CC)CC)cc1
inactive: all assays above

COc1ccc(NS(=O)(=O)c2ccc(N)cc2)nn1
inactive: all assays above

CC(=O)Nc1cccc(O)c1
inactive: all assays above

CC(=O)NCc1c(I)c(NC(C)=O)c(I)c(C(=O)O)c1I
active: [14] 11.2 µM
inactive: all other assays above

CN1C(C)(C)CCCC1(C)C
inactive: all assays above

CCOc1cc(NC(C)=O)ccc1C(=O)OC
inactive: all assays above

O=c1[nH]c2cc(C(F)(F)F)c(N3CCOCC3)cc2n(CP(=O)(O)O)c1=O
inactive: all assays above

CCc1nnc(NS(=O)(=O)c2ccc(N)cc2)s1
inactive: all assays above

O=C1c2cccc(O)c2C(=O)c2c(O)cccc21
inactive: all assays above

CN(C(=O)c1c(O)c2ccccc2n(C)c1=O)c1ccccc1
inactive: all assays above

CNCc1ccccc1
inactive: all assays above

O=C(O)Cc1cn(-c2ccccc2)nc1-c1ccc(Cl)cc1
inactive: all assays above
